Results from PubChem BioAssay (NCATS).
Results filed as inconclusive are left out. Unmarked numbers belong to inactive results. Active and inactive are the calls of the source. Calls follow the shape of the dose curve; as a rule, active = well fitted inhibition curve with a large enough effect; inconclusive = small, poorly fitted or top-dose-only effect; inactive = flat fitted curve, though single readings scatter. Where a SMILES comes first, the peptide text is derived from it. [ ]: non-standard residue; d: D form. pGlu = O=C1CC[C@@H](C(=O)O)N1

Each molecule was assayed against Voltage-gated inwardly rectifying potassium channel KCNH2 (Homo sapiens) (UniProt Q12809) (assay: qHTS Assay for Small Molecule Inhibitors of the Human hERG Channel Activity (AID 588834;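 also: lower thallium flux fluorescence means stronger hERG block; nearly all actives have a fitted effect of over 50% in size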; as to activity change, negative = inhibition: top concentration of the series differs between compounds)). Settings: U2OS BacMam hERG, FluxOR thallium flux fluorescence; series mostly up to 46.1 µM; activity change, negative = inhibition: at the top concentration.
Chain of Voltage-gated inwardly rectifying potassium channel KCNH2 (Homo sapiens) (Q12809 whole entry, looked up): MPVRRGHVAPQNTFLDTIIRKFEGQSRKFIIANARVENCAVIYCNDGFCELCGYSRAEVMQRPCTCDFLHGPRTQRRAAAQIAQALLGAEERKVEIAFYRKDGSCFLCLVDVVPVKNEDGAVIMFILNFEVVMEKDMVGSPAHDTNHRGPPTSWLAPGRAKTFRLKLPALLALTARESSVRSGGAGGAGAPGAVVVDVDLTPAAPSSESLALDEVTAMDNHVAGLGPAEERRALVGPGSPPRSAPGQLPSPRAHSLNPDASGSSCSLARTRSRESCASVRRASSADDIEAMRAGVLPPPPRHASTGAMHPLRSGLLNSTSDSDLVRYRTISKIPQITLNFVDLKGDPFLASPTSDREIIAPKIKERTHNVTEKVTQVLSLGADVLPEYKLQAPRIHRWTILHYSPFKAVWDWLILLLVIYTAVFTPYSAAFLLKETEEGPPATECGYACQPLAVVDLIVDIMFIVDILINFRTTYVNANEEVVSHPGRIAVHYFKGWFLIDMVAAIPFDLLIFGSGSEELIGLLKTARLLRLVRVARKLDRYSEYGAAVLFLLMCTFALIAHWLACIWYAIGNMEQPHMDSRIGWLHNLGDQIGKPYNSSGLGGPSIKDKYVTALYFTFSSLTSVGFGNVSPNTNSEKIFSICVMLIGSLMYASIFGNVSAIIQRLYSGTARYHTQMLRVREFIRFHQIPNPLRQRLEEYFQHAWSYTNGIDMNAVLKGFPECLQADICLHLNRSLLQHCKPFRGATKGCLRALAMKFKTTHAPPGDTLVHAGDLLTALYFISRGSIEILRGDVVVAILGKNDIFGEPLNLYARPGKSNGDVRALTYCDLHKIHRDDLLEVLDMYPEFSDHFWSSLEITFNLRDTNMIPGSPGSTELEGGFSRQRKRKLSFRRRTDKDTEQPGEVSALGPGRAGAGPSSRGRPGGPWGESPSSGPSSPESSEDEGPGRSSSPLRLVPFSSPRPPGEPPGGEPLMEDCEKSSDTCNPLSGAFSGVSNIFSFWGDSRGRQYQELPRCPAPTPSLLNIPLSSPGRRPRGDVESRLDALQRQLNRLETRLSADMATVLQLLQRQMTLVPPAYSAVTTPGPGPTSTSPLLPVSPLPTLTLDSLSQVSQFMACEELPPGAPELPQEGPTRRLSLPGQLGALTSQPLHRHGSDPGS
Description: NIH Chemical Genomics Center [NCGC]
National Institutes of Environmental Health Sciences [NIEHS]
National Toxicology Program [NTP]
We have developed a 1536-well cell-based assay for quantitative high throughput screening (qHTS) to determine in vitro hERG channel blockage as a measure of cardio toxicity with small molecules. This particular assay uses the U2OS cell line which is derived from human osteosarcoma.
NCGC Assay Protocol Summary:
HERG assay (FluxORTM thallium flux assay) was initially developed by Invitrogen/Molecular Probes, and then miniaturized into 1536-well plate in a homogeneous format by NCGC. This assay measures the activity of potassium channel using thallium dye (FluxOR) flux as surrogate measurement for potassium into the cells with a FDSS-7000 kinetic plate reader (Hamamatsu Corp., Hamamatsu City, Japan). The hERG ion channel is transduced into mammalian cells (U2OS) using a baculovirus (Bacmam) construct harboring the hERG K+ ion channel. So far we screened LOPAC1280 library (Sigma), the NTP collection of 1408 compounds, and the NCGC Pharmaceutical Collection (NPC), in which many well defined HERG blockers are present. The rank order potencies of many of these compounds are similar to that of other HERG assays (membrane potential, Rb+ flux, patch clamp, etc). This quick and homogeneous assay is also found to be sensitive, specific, and robust.
Using the FluxORTM thallium flux assay, the activity of potassium channel using thallium dye (FluxOR) flux as surrogate measurement for potassium into the cells was measured in the U2OS cell line transduced with hERG K+ ion channel using a baculovirus (Bacmam) using Opti-MEM medium (Invitrogen) containing 2% fetal calf serum (FCS, HyCone) following loading buffer addition, compound treatment for around 10 minutes and finally adding stimulation buffer. The assay was performed in black clear Kalypsys 1536-well plates. In the screen, Astemizole was used as positive controls. Library compounds were measured for their ability to cause hERG channel blockage in the cell line, as reflected by a decrease in fluorescence intensity, in a concentration-dependent manner. […] AC50 values were determined from concentration-response data modeled with the standard Hill equation.
qHTS protocol for hERG-U2OS cellular assay
[Step] [Parameter] [Value] [Description]
1. Day 1: Replace medium in 70-80% confluent T225 flask with 2.5 mL of hERG-BacMam virus plus 12.5 mL of phosphate buffered saline (PBS) (corresponding roughly to a multiplicity of infection ratio of 100 virus particles/cell)
2. Incubation: 4 hrs @ room Temperature in Dark
3. Reagent; Remove virus; wash once with 25 ml DPBS
4. Reagent; 35 ml culture medium
5. Incubation; 37 °C overnight
6. Day2: Reagent; 3 uL; 2000 U2OS cells/well
7. Time; 4 hr; 37 °C incubation
8. Loading buffer; 1 uL; 0.7X;
9. Incubation: 1hr @ RT in Dark.
12. Time; 10min; 37 °C incubation
13. Read fluorescence Intensity on FDSS for 10 Sec with 1 sec interval
14. Reagent; 1 uL; stimulation buffer
15. Read fluorescence Intensity on FDSS for 2 min with 1 sec interval
16. Detection; Fluorescence Intensity; FDSS
% is scaled to controls: 0 for no effect and ±100 for the full control effect; potency is read from the fitted curve at half-maximal effect.

| Structure (SMILES) | activity change, negative = inhibition | Potency |
| --- | --- | --- |
| OC1OC[C@@H](O)[C@H](O)[C@@H]1O (stereo not given in full) | 4.62% | – |
| CCCCC[C@H](O)/C=C/[C@H]1[C@H](O)CC(=O)[C@@H]1C/C=C\CCCC(=O)O | 15.2% | – |
| Cc1c(N)nc([C@H](CC(N)=O)NC[C@H](N)C(N)=O)nc1C(=O)N[C@H](C(=O)N[C@H](C)[C@@H](O)[C@H](C)C(=O)N[C@H](C(=O)NCCc1nc(-c2nc(C(=O)NCCCCN=C(N)N)cs2)cs1)[C@@H](C)O)[C@@H](O[C@@H]1O[C@@H](CO)[C@@H](O)[C@H](O)[C@@H]1O[C@H]1O[C@H](CO)[C@@H](O)[C@H](OC(N)=O)[C@@H]1O)c1cnc[nH]1 | -4.86% | – |
| CCOc1ccc(S(=O)(=O)O)c2cccnc12 | 11.7% | – |
| NCC[C@H](O)C(=O)N[C@@H]1C[C@H](N)[C@@H](O[C@H]2O[C@H](CN)[C@@H](O)[C@H](O)[C@H]2O)[C@H](O)[C@H]1O[C@H]1O[C@H](CO)[C@@H](O)[C@H](N)[C@H]1O | 4.07% | – |
| C[C@@H]1C[C@H]2[C@@H]3CCC4=CC(=O)C=C[C@]4(C)[C@@]3(F)[C@@H](O)C[C@]2(C)[C@@]1(O)C(=O)COC(=O)c1cccc(S(=O)(=O)O)c1 | 16.2% | – |
| CN[C@@H]1[C@@H](O)[C@@H](O[C@@H]2[C@@H](O)[C@H](O[C@H]3O[C@H](CN)[C@@H](O)[C@H](O)[C@H]3O)[C@@H](N)C[C@H]2NC(=O)C(O)CN)OC[C@]1(C)O (stereo not given in full) | 16.3% | – |
| CCc1ccc(S(=O)(=O)O)cc1 | 12.4% | – |
| Cc1ncc(COP(=O)(O)O)c(CN)c1O | 6.62% | – |
| CCN(CC)CCCC(C)Nc1cc(/C=C/c2ccccc2Cl)nc2cc(Cl)ccc12 (stereo not given) | – | 14.1 µM (active) |
| OC[C@H]1OC([S-])[C@H](O)[C@@H](O)[C@@H]1O.[Au+] (stereo not given in full) | 5.42% | – |
| C[C@@H]1NC(=O)[C@@H](N)CNC(=O)[C@H](C2CCNC(N)=N2)NC(=O)/C(=C/NC(N)=O)NC(=O)[C@H](CNC(=O)C[C@@H](N)CCCN)NC1=O (stereo not given in full) | 23.3% | – |
| CC[C@@H]1/C=C(\C)C[C@H](C)C[C@H](OC)[C@H]2O[C@@](O)(C(=O)C(=O)N3CCCC[C@H]3C(=O)O[C@H](/C(C)=C/[C@@H]3CC[C@@H](Cl)[C@H](OC)C3)[C@H](C)[C@@H](O)CC1=O)[C@H](C)C[C@@H]2OC | 3.82% | – |
| Cc1c(C)c2c(c(C)c1OC(=O)CCC(=O)O)CC[C@@](C)(CCC[C@H](C)CCC[C@H](C)CCCC(C)C)O2 | 29.1% | – |
| CC(C)CN(C[C@@H](O)[C@H](Cc1ccccc1)NC(=O)O[C@@H]1CCOC1)S(=O)(=O)c1ccc(N)cc1 | -10.3% | – |
| CC(=O)Nc1ccc(OC(C)=O)cc1 | 26.7% | – |
| N#Cc1ccc2c(c1)N(CCCN1CCC(O)CC1)c1ccccc1S2 | – | 14.1 µM (active) |
| N=C(N)c1ccc(/C=C/c2ccc(C(=N)N)cc2O)cc1 | 5.52% | – |
| [O]=[Bi][O]C(=O)[O][Bi]=[O] | -0.918% | – |
| CCC(O)c1ccccc1 (stereo not given) | -14.7% | – |

| Structure (SMILES) | activity change, negative = inhibition | Potency |
| --- | --- | --- |
| C/C(=C\C(=O)OCCCCCCCCC(=O)O)C[C@@H]1OC[C@H](C[C@@H]2O[C@H]2[C@@H](C)[C@H](C)O)[C@@H](O)[C@H]1O | 10.3% | – |
| CC(C)(COP(=O)(O)OP(=O)(O)OC[C@H]1O[C@@H](n2cnc3c(N)ncnc32)[C@H](O)[C@@H]1OP(=O)(O)O)C(O)C(=O)NCCC(=O)NCCS (stereo not given in full) | 9.6% | – |
| COC(=O)C(CN)c1c[nH]c2ccc(OC)cc12 (stereo not given) | 18.2% | – |
| C=CC(=O)O | -8.9% | – |
| CN(CCO)CC(O)Cn1cnc2c1c(=O)n(C)c(=O)n2C (stereo not given) (tested in a mixture with another compound) | -10.6% | – |
| CC(=O)[O][Al][O]C(C)=O | -8.29% | – |
| CCN1\C(=C/C=C/C=C/c2sc3ccccc3[n+]2CC)Sc2ccccc21 | – | 11.2 µM (active) |
| CC(C)CCC[C@@H](C)[C@H]1CC[C@H]2[C@@H]3CC[C@@H]4C[C@H](O)CC[C@]4(C)[C@H]3CC[C@]12C | -0.894% | – |
| O=C1CCC(=O)N1CO | 5.19% | – |
| CCCCCCCCCCCCCCCCCC(=O)OC[C@@H](O)[C@H]1OC[C@H](O)[C@H]1O | -14.6% | – |
| CN1CCCC(CN2c3ccccc3Sc3ccccc32)C1 (stereo not given) | – | 12.6 µM (active) |
| CN1c2c(nc(N)[nH]c2=O)NCC1CNc1ccc(C(=O)NC(CCC(=O)O)C(=O)O)cc1 (stereo not given) | 10.3% | – |
| C[C@@](Cc1ccc(O)c(O)c1)(NN)C(=O)O | – | inactive |
| Oc1cc(O)cc(O)c1 | 8.14% | – |
| CO/N=C(\C(=O)N[C@@H]1C(=O)N2C(C(=O)O)=CCS[C@H]12)c1csc(N)n1 | 9.15% | – |
| COc1ccc(-c2noc(CC(=O)O)c2-c2ccc(OC)cc2)cc1 | 0.318% | – |
| CC1=CC(=C(c2ccc(N)cc2)c2ccc(N)cc2)C=CC1=N | -27.1% | – |
| O=C(Nc1ccc(O)cc1)c1ccccc1O | -0.581% | – |
| O=C(O)COc1ccc(CCNS(=O)(=O)c2ccccc2)s1 | 2.01% | – |
| CC[C@H](C)[C@H](NC(=O)[C@H](Cc1ccccc1)NC(=O)[C@H](C)NC(=O)[C@H](CC(=O)O)NC(=O)[C@H](CCCCN)NC(=O)[C@H](CO)NC(=O)[C@@H]1CCCN1C(=O)[C@@H]1CCC(=O)N1)C(=O)NCC(=O)N[C@@H](CC(C)C)C(=O)N[C@@H](CCSC)C(N)=O ([pGlu]PSKDAFIGLM-NH2) | 4.37% | – |
